Compound activity deposited in PubChem BioAssay by several laboratories.
Htt clearance: compounds clearing mutant huntingtin protein; AID 853; HeLa Exon1htt(103Q)mCFP, aggregate imaging; zero = plate's median compound well; inhibition, % at 1.5 µM; 47,000 tested, 0.42% active;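 active = inhibition of aggregate fluorescence above about 70%, also judged a hit by eye on the cell image, limit read from the data, passing the limit was not always enough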;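 note: cells exposed to compound for three days before fixation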
WNV NS2B-NS3 inh: inhibitors of West Nile virus NS2B-NS3 protease; P06935; WNV NS2B-NS3 protease, fluorogenic substrate Ex360/Em465; hits give low values; z-score (concentration not given with the values); 65,000 tested, 0.18% active; in the data active = z-score below about -3
M1 agonist: activates the M1 muscarinic receptor | CHO-M1 cells, Fluo-4 calcium fluorescence, agonist mode; hits give high values | B-score at 10 µM | 64,000 tested, 3% active;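 active = fluorescence rise, raw or as B-score row- and column-corrected plate score, outside the 99.7% band of its plate's samples, either direction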
M1 antagonist: M1 muscarinic receptor (rat) antagonism; P08482; CHO-M1 cells, Fluo-4 calcium, ACh EC80 antagonist mode; hits give low values; B-score at 10 µM; 64,000 tested, 3.4% active; AID 628;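 active = calcium fluorescence response, raw or row-and-column corrected B-score, differing from the plate sample mean either way at a set confidence level, mostly lower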
D1 allo mod: allosterically modulates the human D1 dopamine receptor; P21728; HEK293 D1, CRE-luciferase, dopamine EC30 potentiation; actives deviate in either direction; 58,000 tested, 5.9% active; B-score at 10 µM;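 active = luminescence count or its row- and column-corrected plate score outside the 99.7% band of the plate's sample wells, on either side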
Target sequence (P21728 whole entry, looked up): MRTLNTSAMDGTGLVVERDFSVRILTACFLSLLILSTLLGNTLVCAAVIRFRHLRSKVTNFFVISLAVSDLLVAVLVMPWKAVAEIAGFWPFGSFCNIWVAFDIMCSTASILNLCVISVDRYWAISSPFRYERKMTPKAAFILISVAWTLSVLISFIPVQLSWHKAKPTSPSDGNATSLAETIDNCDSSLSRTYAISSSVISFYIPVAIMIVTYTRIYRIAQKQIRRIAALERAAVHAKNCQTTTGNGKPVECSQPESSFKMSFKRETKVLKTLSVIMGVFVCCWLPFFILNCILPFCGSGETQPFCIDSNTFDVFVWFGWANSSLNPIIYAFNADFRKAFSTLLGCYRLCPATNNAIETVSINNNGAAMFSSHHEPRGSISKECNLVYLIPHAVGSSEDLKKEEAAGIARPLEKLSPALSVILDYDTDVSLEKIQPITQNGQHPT
The depositor's hits bear a star; . = no result shown. In the library only some 8.9% were active in any assay of this set; here they are far more common.

SMILES | Htt clearance | WNV NS2B-NS3 inh | M1 agonist | M1 antagonist | D1 allo mod
O=C(Cn1c(C(=O)N2CCN(C3CCCC3)CC2)cc2sccc21)c1ccccc1 | . | -0.2 | 0.094 | 0.53 | -1.8
CCOC(=O)N1CCC(N2C(=O)c3ccccc3C2Nc2ccc3c(c2)OCCO3)CC1 (stereo not given) | -14 | -0.74 | 0.16 | 0.4 | -3.1*
CC(C)c1ccc(OCc2ccc(C(=O)N3CCN(c4ccccn4)CC3)cc2)cc1 | 6 | -0.54 | -0.79 | 0.58 | -1.3
CCOC(=O)c1c(C)sc(Sc2ccc(Cl)cc2[N+](=O)[O-])c1OC | -1 | . | . | . | .
COc1ccc(CCNC(=O)c2ccn[nH]2)cc1OC | . | 0.47 | 0.015 | 0.056 | 1.5
Cc1ccc2nc(NC3=NCN(C4CCCCC4)CN3)nc(C)c2c1 | . | 0.72 | -0.096 | -0.36 | -0.42
CCOc1ccc(NS(=O)(=O)c2ccc3[nH]cc(C(=O)N(CC)CC)c(=O)c3c2)cc1 | -6 | -1.2 | 23* | -11* | -0.16
CN1CCN(S(=O)(=O)c2ccc(Sc3nnc(-c4cccs4)n3-c3ccccc3)nc2)CC1 | -9 | -0.23 | 2.2 | -0.1 | -4.1*
COc1cccc(NC(=O)C2CCCN(S(=O)(=O)c3ccc(-n4cnnn4)cc3)C2)c1 (stereo not given) | . | 0.14 | 0.045 | -0.17 | -4.1*
Nc1cc(OC(=O)c2ccco2)nn1S(=O)(=O)c1ccc(F)cc1 | . | -11* | -0.46 | 0.11 | 0.22
O=C(Nc1cccc(-c2cn3cccnc3n2)c1)c1ccco1 | . | 2.1 | 0.82 | 0.041 | -4*
Cc1ccc(OCc2nc(-c3ccccn3)no2)c(Br)c1 | -10 | 4.5e-05 | 1.8 | -0.62 | -5.7*
Cc1cccc(-c2nnc(SCc3nc4ccccc4[nH]3)n2Cc2ccco2)c1 | . | 0.15 | 0.72 | -0.9 | 0.71
C=COC(=O)CSc1nc(-c2cccs2)ccc1C#N | . | 0.32 | 0.33 | 2.9* | 0.043
CC(C)[C@H](NS(=O)(=O)c1ccccc1)C(=O)OCn1nnc2ccccc2c1=O | 24 | . | . | . | .
Cc1ccccc1OCC(O)Cn1c(=N)n(CCN2CCOCC2)c2ccccc21 (stereo not given) | -36 | 1.2 | -0.52 | -0.49 | -4.9*
CC(C)(C)C(=O)Oc1cc(N)n(S(=O)(=O)c2ccc(F)cc2)n1 | -9 | -1.5 | -0.86 | -0.26 | -0.21
CCN(CC)S(=O)(=O)c1cccc(-c2nnc(SCC(=O)c3cc(C)n(C4CC4)c3C)o2)c1 | . | 0.42 | 3.2* | -0.61 | 0.54
O=c1oc2ccccc2c2c1ncn2CCN1CCOCC1 | -24 | -0.52 | 0.98 | 0.037 | -0.85
CC1CCN(C(=O)c2cc3ccccc3o2)CC1 | 46 | -0.51 | -0.63 | -0.41 | 0.088
Cc1ccc2[nH]c(=O)c(CN(Cc3ccco3)C(=O)c3cccs3)cc2c1 | . | -0.09 | 0.57 | -1.5 | -1.1
Cn1c(=O)c2c(SCC(=O)N3CCC(Cc4ccccc4)CC3)nc(C3CC3)nc2n(C)c1=O | . | -1.5 | 0.12 | 0.44 | -5.7*
c1ccc2c(Cn3ccnc3)c[nH]c2c1 | -52 | -0.24 | 0.18 | -0.97 | -0.063
CCN(CC)CCNC(=O)c1ccc2c(=O)n(CCc3ccccc3)c(=O)[nH]c2c1 | 23 | 0.91 | -0.0048 | -0.17 | -3.1*
Cc1cc(C)nc(N2CCCC(C(=O)NCC(c3ccccc3)c3ccccc3)C2)n1 (stereo not given) | 88* | . | . | . | .
SMILES | Htt clearance | WNV NS2B-NS3 inh | M1 agonist | M1 antagonist | D1 allo mod
CCC(c1nnnn1Cc1ccco1)N(Cc1cc2cc(C)cc(C)c2[nH]c1=O)CC1CCCO1 (stereo not given) | . | 1.7 | -0.56 | 0.13 | 0.24
COc1ccc(S(=O)(=O)NC2CCCCC2)c(C)c1C | 44 | -0.13 | 0.84 | 0.076 | -0.14
Cc1cc(C(=O)NCCN2CCN(c3cccc(Cl)c3)CC2)n(-c2ccccc2)n1 | . | 0.21 | 0.099 | 0.45 | -3.2*
Cc1ccc(Nc2nc3c(c(=O)[nH]2)CCCC3)cc1 | -12 | . | . | . | .
NC1=NS(=O)(=O)NC1c1cccc(Cl)c1 (stereo not given) | 25 | . | . | . | .
O=C(O)CCC(=O)Nc1ccc(C(=O)N2CCCCC2)cc1 | -14 | . | . | . | .
Cc1ccccc1OCCCn1c(=O)sc2ccccc21 | -26 | . | . | . | .
CCN(CC)S(=O)(=O)c1ccc(C(=O)Oc2ccc3c(c2)OCO3)cc1 | . | -0.82 | 0.65 | 0.31 | 0.045
Cc1ccc(S(=O)(=O)N2CCN(C(=O)CCC(=O)N3CCc4ccccc43)CC2)cc1 | . | -0.08 | 1.1 | -3.3* | -0.33
Cc1cc(C)cc(OCC(=O)NCC2CCCO2)c1 (stereo not given) | . | 0.08 | 0.91 | 0.94 | -4.8*
CCOC(=O)/C(C#N)=C1/C=C(C)NC(c2ccccc2O)=N1 | 17 | 1.4 | 16* | -7.1* | -1.9
COc1ccc(-c2cc(-c3ccccc3)nc(N3CCCC3)n2)cc1OC | . | 1.2 | 0.38 | 1.5 | -8.7*
COC(=O)C1C(=O)c2c([nH]c(C(=O)OCC3CCCO3)c2C)CC1C (stereo not given) | . | 0.67 | -0.91 | 0.0014 | .
Cc1cccnc1NC(=O)Nc1ccc(F)cc1 | 17 | 0.93 | -0.97 | -0.34 | -2.4*
CCc1nc(C)c(-c2ccccc2)c(=O)[nH]1 | . | 0.32 | -0.34 | 0.12 | -0.13
COC(=O)c1sc(NC(=O)c2cnccn2)c(C(=O)OC)c1C | . | 0.67 | 0.33 | -0.066 | 0.43
Cc1ccc(-n2c(SCc3ccc(C#N)cc3)nnc2-c2ccccn2)cc1 | . | 1.5 | -0.96 | -0.21 | -4*
CC(=O)c1cccc(NC(=O)c2cnn3ccccc23)c1 | . | 0.8 | -0.023 | 0.013 | -2.6*
CCOC(=O)C(NC(C)=O)(OCc1ccc(F)cc1)C(F)(F)F (stereo not given) | . | 1.3 | 0.18 | -1.1 | -5.7*
CCN(CC)CC(=O)Nc1ccc2c(c1)N(C(=O)CN(CC)CC)c1ccccc1CC2 | -7 | . | . | . | .
CCOC(=O)C1CCCN(C(=O)CN2C(=O)C(CC)Oc3ccc(C)cc32)C1 (stereo not given) | . | 2.3 | -0.49 | 0.28 | 0.2
COc1ccc(-n2ncc3c(NCC(C)C)ncnc32)cc1 | . | -0.52 | 1.6 | 1.6 | -4.2*
OCCN(CCO)c1ncnc2c1oc1ccc(Br)cc12 | -48 | . | . | . | .
Cc1ccccc1Cn1nnc(-c2cccc(C(=O)O)c2)n1 | . | -1.5 | 0.59 | -0.5 | -2.7*
CC(=O)Nc1ccccc1-c1nc2ccccc2nc1OCC(=O)c1ccc2ccccc2c1 | 17 | . | . | . | .
SMILES | Htt clearance | WNV NS2B-NS3 inh | M1 agonist | M1 antagonist | D1 allo mod
COC(=O)c1c(N)n(-c2cc(OC)cc(OC)c2)c2nc3ccccc3nc12 | . | 0.63 | -1.4 | -0.035 | 3.3*
Cc1csc(SCC(=O)NC(=O)NCc2ccccc2)n1 | 78* | 0.12 | 0.46 | -0.73 | 1.2
CCOc1ccc(CCNC(=O)c2cc3sccc3n2C)cc1OCC | . | 1.7 | 0.58 | 0.011 | .
CCOC(=O)c1c(N)c(C#N)c2n1CCCC2 | 21 | . | . | . | .
CN(C)c1ccc(C2=NOC(CN3C(=O)c4ccccc4S3(=O)=O)C2)cc1 (stereo not given) | -26 | 1.3 | 0.31 | 0.073 | -5.7*
c1ccc(N2CCN(c3ncnc4sc5c(c34)CCC5)CC2)cc1 | 18 | 0.56 | 5.4e-15 | 0.31 | -0.27
